Laboratory results as given in PubChem BioAssay AID1739 (National Center for Advancing Translational Sciences (NCATS), 2009).
Records with an inconclusive call do not appear. Where a call stands in place of a potency, no number is given. Active and inactive are the calls of the source. The call rests on the fitted dose curve; in most records, active means well fitted inhibition curve with a large enough effect; inconclusive means small, poorly fitted or top-dose-only effect; inactive means flat fitted curve, though single readings scatter.

Experiment: Counterscreen Assay for Enhancers of SMN2 Splice Variant Expression: Modulation of SMN1 Expression
Conditions: HEK293 SMN1-luciferase reporter, luminescence, 30-36 h; series mostly up to 22.8 µM
Source text: NIH Chemical Genomics Center [NCGC] NIH Molecular Libraries Probe Production centers Network [MLPCN] MLPCN Grant: R03 MH084179-01 Assay Submitter (PI): Elliot Androphy NCGC Assay Overview: Spinal muscular atrophy (SMA) is caused by insufficient levels of the survival motor neuron protein SMN. The SMN locus on chromosome 5q13 contains two inverted copies of SMN called SMN1 and SMN2 which are 99% identical at the amino acid level. SMN1 is a fully functional protein and SMN2 skips exon 7 90% of the time. Skipping of exon 7 produces non-functional protein product. 10% of the SMN2 protein includes exon 7 and is fully functional. In the SMA disease state, mutations in the SMN1 locus are the cause of the disease state. Because only 10% of SMN2 is of the fully functional form, it is not sufficient to overcome the deficiency produced by the loss of the SMN1 product. A therapy that either increase the amount of SMN2 product made or to increase the inclusion of exon 7 has been proposed for the treatment of SMA. We have designed an assay to identify small molecules that can increase the amount of functional SMN2 product by appending a luciferase reporter gene after the native SMN2 gene, such that inclusion of exon 7 in the expressed product places the luciferase sequence in frame, thus generating functional luciferase enzyme. As a counterscreen for nonspecific modulators of expression, we have run compounds through a similar assay that measures expression of an SMN1-luciferase chimera.
NCGC Assay Protocol Summary: This screen utilizes a luciferase reporter gene assay, combining the promoter with the major portion of the native SMN1 cDNA (exons 1 -7, intron 8 , exon 8 fused to luciferase) stably expressed in HEK293 cells. Compounds that increase luciferase signal presumably enhance expression of the functional SMN1 splice variant. Passaging media contained DMEM w/ glutamax (+phenol red) 10% FCS, 1x pen/strep, 200 ug/ml hygro, 1x sodium pyruvate. Assay media contained DMEM w/ glutamax (-phenol red) 10% FCS, 1x pen strep, 1x pyruvate Sequence, Parameter, Value, Description (1) Cells, 5 uL, 2000 cells/well, 1536 TC treated White solid bottom plate (2) Time, 10-12 hours, 37C 5% CO2 (3) Compound, 23 nl, MLSMR Library (4) Control Compound, 23 nL, Sodium butyrate st 4.5mM (final) conc (5) Time, 30-36 hours, 37C 5% CO2 (6) Reagent, 3 ul, One Glo (TM) from Promega (7) Time, 5-15 minutes, Room temp (8) Detector, Viewlux: luminescent read, 60 second integration, high speed 2x binning Keywords: Spinal muscular atrophy, SMA, SMN2, high throughput screening, MLSMR, MLPCN, NIH Roadmap, qHTS and NCGC

SMILES	Potency
O=C(NCCCNCCCNC(=O)c1ccccn1)c1ccccn1	inactive
Nc1ccccc1-c1nnn(CC(=O)N2CCCc3ccccc32)n1	inactive
Cc1ccc(C2c3c(oc4ccccc4c3=O)C(=O)N2CCCN2CCOCC2)o1 (stereo not drawn)	inactive
Cc1ccc(-c2nnc(-c3ccccc3)c(-c3ccccc3)n2)cc1	inactive
COCCCN1C(=O)C(=O)/C(=C(/O)c2ccc3c(c2)CC(C)O3)C1c1cccnc1 (stereo not drawn)	inactive
Clc1ccc(-c2nnc(-c3ccccc3)nc2N2CCSCC2)cc1	inactive
COc1ccc(OC)c(-c2csc(N3CCC(c4ccccc4)CC3)n2)c1	inactive
Brc1ccc(-c2nnc(-c3ccccc3)c(N3CCSCC3)n2)cc1	inactive
Brc1nc2ncnc(NCc3ccco3)c2[nH]1	inactive
Cn1c(C(=O)NCc2cccs2)cc2oc3ccccc3c21	3.16 µM (active)
Cc1[nH]c2ccccc2c1-c1nc(-c2ccc(Cl)cc2)nnc1-c1ccccc1	inactive
OCCCNc1nc(-c2ccc(Cl)cc2)nnc1-c1ccccc1	inactive
O=c1cc(N2CCN(c3cccc(Cl)c3)CC2)[nH]c(=O)n1C1CCCCC1	inactive
Cc1nnc(-c2ccccc2)[nH]c1=O	inactive
O=C(Nc1nc(-c2ccc3ccccc3c2)cs1)C1CCN(S(=O)(=O)c2cccs2)CC1	inactive
CC(/C=C/C(=O)NO)=C\[C@@H](C)C(=O)c1ccc(N(C)C)cc1	7.94 µM (active)
c1ccc(-c2nnc(-c3ccccc3)c(-c3c[nH]c4ccccc34)n2)cc1	inactive
CCOC(=O)c1c(-c2cccc(C)c2)csc1NC(=O)c1c(-c2ccccc2)noc1C	0.355 µM (active)
CC1CN(c2nc(-c3ccc(Br)cc3)nnc2-c2ccccc2)CC(C)N1 (stereo not drawn)	inactive
O=c1[nH]c(=O)n(C2CCCO2)cc1Br (stereo not drawn)	inactive
OCCCNc1nc(-c2ccc(Br)cc2)nnc1-c1ccc(Cl)cc1	inactive
Nn1c(SCC(=O)NCCC2=CCCCC2)nnc1C1CCCCC1	inactive
FC(F)(F)c1cccc(-c2nnc(-c3ccccc3)c(N3CCOCC3)n2)c1	inactive
